# Assay outcomes from PubChem BioAssay.
# Only a selection was taken, and hits are over-represented in it overall.
# Sm TGR block: inhibitors of Schistosoma mansoni thioredoxin glutathione reductase; Q962Y6; purified TGR, DTNB reduction, TNB absorbance 405 nm; Potency, µM (doses to about 114 µM), actives largely listed as inhibitors; actives 3% (n = 360,000); AID 485364; also: nearly all actives have a fitted effect of over 60% in size
#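 TGR 20 nM + NADPH 100 uM (dispensed conc.), cpd preinc 15 min RT; start with NADPH (500 uM addition) then DTNB (15 mM addition). Kinetic TNB absorbance, 405 nm filter. Four-parameter Hill fit across titration.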
# Shiga toxin inh: Shiga toxin inhibition; Vero cells, Shiga toxin protein synthesis inhibition reporter; inhibition, % at 38.7 µM; actives 9.2% (n = 290,000); AID 2315; in the data active = inhibition mostly above about 28%, no sharp cut-off; inactive = mostly below about 43%
# Tb PYK inh: inhibitors of Trypanosoma brucei pyruvate kinase | Q57TT1 | TbPYK enzyme, Kinase-Glo Plus ATP luminescence, 45 min | Potency, µM (top dose mostly 76.8 µM), hits mostly inhibitors | actives 0.12% (n = 410,000); also: nearly all actives have a fitted effect of over 50% in size
#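 Readout: single end-point luminescence (Kinase-Glo Plus, 10 min). Reaction conditions were TbPYK/substrate plus 130 uM ADP, 45 min at RT, pH 7.2 TEA buffer. No-enzyme wells served as controls, and data were normalized before concentration-response fitting.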
# LmPK inhibitor: LmPK (Leishmania mexicana) enzyme inhibition; AID 1721; actives 0.37% (n = 290,000); Q27686; purified LmPK, Kinase-Glo ATP luminescence, 1 h; Potency, µM (titrated, usually from 57.5 µM), most hits filed as inhibitors
#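 Purified LmPK (0.1 nM) with 0.5 mM PEP and 0.1 mM ADP in imidazole buffer pH 7.2 with MgCl2/KCl, 1 h at room temperature. ATP formed was read by luciferase luminescence and normalized to no-enzyme and uninhibited controls.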
# Giardia FBPA inh: blocks Giardia fructose-bisphosphate aldolase activity. A8B2U2. purified Giardia FBPA. Potency, µM (doses to about 59.6 µM), hits mostly inhibitors. actives 0.71% (n = 290,000); also: nearly all actives have a fitted effect of over 55% in size
# Target sequence (A8B2U2 whole entry, looked up): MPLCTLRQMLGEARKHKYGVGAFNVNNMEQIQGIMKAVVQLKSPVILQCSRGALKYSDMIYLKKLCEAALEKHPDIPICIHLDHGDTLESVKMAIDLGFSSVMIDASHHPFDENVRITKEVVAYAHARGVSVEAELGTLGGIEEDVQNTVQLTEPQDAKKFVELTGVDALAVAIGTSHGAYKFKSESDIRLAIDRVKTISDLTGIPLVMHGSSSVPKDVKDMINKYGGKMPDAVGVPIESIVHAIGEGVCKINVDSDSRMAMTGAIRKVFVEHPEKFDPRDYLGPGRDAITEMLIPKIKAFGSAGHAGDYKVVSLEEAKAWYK
#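 40 nM FBPA preincubated 10 min at RT with compound (up to 57.5 uM final), then substrate plus GAPDH/TPI/NAD/arsenate coupling and diaphorase/resazurin added. Fluorescence read after 20 min at RT, 525/598 nm.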
# Cycloheximide cs: counter-screen for Shiga toxin inhibitors: cycloheximide protein synthesis inhibition; cell reporter, cycloheximide protein synthesis inhibition counterscreen; max response, %; actives 12% (n = 300,000); AID 2314; in the data active = max response mostly above about 13%, no sharp cut-off; inactive = mostly below about 14%; also: read at 38.3 µM for the half of the compounds with a filed dose
# Numbers stand for hits; - = inactive; ? = inconclusive; . = not tested or not shown; + = active, no number; [ ] = dose if it differs, or a comment. Unless noted, calls follow the shape of the dose curve; as a rule, active = well fitted curve in the direction sought with a large enough effect; inconclusive = small, poorly fitted or top-dose-only effect, or another doubt; inactive = no such curve, though single readings can be large; an effect the other way counts as inactive or inconclusive.
SMILES,Sm TGR block,Shiga toxin inh,Tb PYK inh,LmPK inhibitor,Giardia FBPA inh,Cycloheximide cs
COc1ccc(C(=O)c2cn(Cc3ccccc3F)c3cc4c(cc3c2=O)OCCO4)cc1OC,-,.,-,.,.,.
CCOC(=O)c1c(Oc2ccc(C(C)=O)cc2)nnc(-c2ccccc2)c1-c1ccccc1,-,.,-,.,.,.
Cc1c(C(=O)NCC(C)C)sc2nc(-c3ccc(F)cc3)cn12,-,-,-,-,-,21
O=C1/C(=C/c2cccc([N+](=O)[O-])c2)CCc2ccccc21,-,57,-,-,-,59
O=C(Nc1cccc(C(F)(F)F)c1)c1cc(-c2cccs2)on1,-,-,-,-,-,23.0
O=C1c2ccccc2S(=O)(=O)N1CC1CC(c2ccccc2Cl)=NO1 (configuration not stated),-,+,-,-,-,86
Cc1ccc(-n2ncc3c(NNC(=O)Cc4ccccc4)ncnc32)cc1,-,-,-,-,-,14
Cc1occc1C(=O)Nc1ccc(Br)cc1F,-,52.2,-,-,-,50.9
O=C(O)c1sc(C(=O)O)c(-c2ccccc2)c1-c1ccccc1,.,.,-,.,.,.
O=C(O)/C=C/C(=O)Nc1ccc(-c2ccccc2)cc1,-,92,-,-,-,45
CCOc1cc(/C=N/Nc2nn3cnnc3c3ccccc23)ccc1O,-,-,-,16µM,-,12
Cc1ccc(NC(=O)c2ccccc2)cc1,-,109,-,?,-,33
CN(C(=O)COC(=O)c1cccnc1Nc1ccccc1F)C1CCS(=O)(=O)C1 (configuration not stated),-,65,-,?,-,28
COCc1ccc(C(=O)N2CCC(CCC(=O)Nc3cccc(C)c3)CC2)s1,?,-,-,-,.,-
Cc1nc2ccccc2c(=O)n1/N=C/c1ccc(O)cc1O,.,-,-,-,-,-
CC(=O)N(/C=C1\SC(=S)N(c2ccccc2)C1=O)c1ccccc1,-,-,-,-,-,-
CCOc1cc(/C=N/NC(=O)c2cccnc2)ccc1OCc1ccc(C(=O)OC)o1,-,-,-,-,-,-
CCCN(CCC)S(=O)(=O)c1ccc2c(c1)N(CC(=O)NC(C)c1ccccc1)C(=O)CS2 (configuration not stated),-,.,-[15.4 µM],.,.,.
CCc1cc(SC#N)cc(C)c1NC(=O)CCl,10µM,-,-,-,-,-
FC(F)(F)c1cccc(N2CCC(N=CN3CCCCCC3)=N2)c1,?,49.3,-,-,-,38.5
C=CCn1c(SCc2ccccc2)nc2scc(-c3ccc(C)o3)c2c1=O,?,-,-,-,-,-
COc1ccc(-n2nc(C(=O)NCC(=O)NCc3ccc(F)cc3)c3ccccc3c2=O)cc1,-,-,-,-,-,-
CCCN(CC(=O)Nc1ccccc1C)C(=O)c1ccc(-c2ccc([N+](=O)[O-])cc2)o1,6.31µM,.,-,.,.,.
c1ccc(Oc2ncnc3ccccc23)cc1,.,.,-,.,.,.
CCOc1ncccc1C(=O)Nc1ccc(F)c(F)c1,-,-,-,-,-,-
SMILES,Sm TGR block,Shiga toxin inh,Tb PYK inh,LmPK inhibitor,Giardia FBPA inh,Cycloheximide cs
COc1cc(NC(=O)c2ccccc2)cc(OC)c1,-,-,-,-,-,30
CC(C)(C)n1ncc2c(=O)n(Cc3cccc(Cn4cnc5c(cnn5C(C)(C)C)c4=O)c3F)cnc21,.,.,-,.,.,.
COc1ccc(N2C(=O)CC(NC3CCCCNC3=O)C2=O)cc1 (configuration not stated),20µM,-,-,-,-,-
CNC(=O)N(O)C1N(/N=C/c2cc(Br)ccc2O)C(=S)SC1(C)C (configuration not stated),-,-,-,-,-,15
COc1ccc(C2=NN(C(N)=S)C(c3ccco3)C2)cc1 (configuration not stated),8.9µM,-,-,-,-,20
Cc1cc(C)nc(Nc2ccccc2Br)n1,-,-,-,-,-,-
Nc1ccc(Cl)cc1N,.,.,-,.,.,.
CCOc1ccc(C(=O)CCC(=O)O)cc1,-,-,-,-,-,-
Cc1ccc(-c2cc(-c3ccccc3)no2)c(O)c1,-,-,-,-,-,43
O=C(CNC(=O)c1sc2ccccc2c1Cl)NCc1ccc(F)cc1,-,.,-,.,.,.
CCc1ccc(C(=O)NNc2ccc(S(N)(=O)=O)cc2)cc1,-,-,-,-,-,-
COc1cc(/C=N/Nc2nc3ccccc3[nH]2)cc(Br)c1OCC(=O)N(C)C,-,139,-,-,-,37
O=C(Nc1ccccc1C(=O)O)/C(=C/c1ccc(Cl)cc1Cl)NC(=O)c1ccco1,-,-,-,-,.,-
Cc1ccc(C(=O)N/C(=C\c2cccc([N+](=O)[O-])c2)C(=O)NC(Cc2ccccc2)C(=O)O)cc1 (configuration not stated),-,-,-,-,.,-
CC1=NN(C(=O)c2ccccc2)C(O)(c2ccc(Br)cc2)C1 (configuration not stated),-,68,-,-,-,44
CCCN(CCC)CCCNC(=O)c1nn(C)c2c1CS(=O)(=O)c1ccccc1-2,-,.,-,.,.,.
Cc1cccc(C)c1OCC(=O)N/N=C/c1cccn1C,-,-,-,-,-,-
c1ccc2sc(NC3=NCN(CCN4CCOCC4)CN3)nc2c1,.,-,-,-,-,-
COc1cccc(NC(=O)CSc2nc3ccc(NC(=O)c4cccs4)cc3s2)c1,-,.,-,.,.,.
COc1cc(NC(=O)CN2CCN(c3ccccc3O)CC2)c(C)cc1[N+](=O)[O-],-,-,-,-,-,-
CN(C)c1ccc(NC(=O)CSCc2nc3c(nnn3Cc3ccc(F)cc3)c(=O)[nH]2)cc1,44.7µM,-,-,?,?,-
Cc1cc(N/N=C/c2ccccc2O)c2ccccc2n1,-,-,-,-,-,25.9
Cc1ccc(C)c(SCC(=O)NNC(=O)c2ccccc2)c1,-,-,-,-,-,-
CCOc1ccc(-c2nnc(SCC(=O)NCCC(C)C)nc2-c2ccc(OCC)c(OC)c2)cc1OC,-,.,-,.,.,.
COc1ccc(C(=O)N/N=C/c2sc3ccccc3c2O)cc1,-,116,-,-,-,40
SMILES,Sm TGR block,Shiga toxin inh,Tb PYK inh,LmPK inhibitor,Giardia FBPA inh,Cycloheximide cs
COc1ccc(C(=O)CCNc2cccc(Cl)c2)cc1,45µM,-,-,-,-,-
C[C@]12CCC3c4ccc(OCC(=O)O)cc4CCC3C1CCC2=O (some centres not stated),-,-,-,-,-,-
O=C(NCc1ccco1)C1CC(c2c(Cl)cccc2Cl)=NO1 (configuration not stated),39.8µM,-,-,-,-,-
CCOc1ccc(NC(=O)C(=O)NCC(c2cccnc2)N2CCc3ccccc32)cc1 (configuration not stated),-,.,-,.,.,.
O=C1N=C(O)CN1/N=C\c1ccc(-c2ccc([N+](=O)[O-])cc2)o1,.,.,.,.,-,.
Cc1cc(C)c(NC(=O)CSc2nc(=O)n(Cc3ccncc3)c3c2CCC3)c(C)c1,-,.,-,.,.,.
O=C(NC1CC1)c1ccc(N2CCCCC2)c([N+](=O)[O-])c1,-,78.8,-,-,.,16.5
CC(C)CC(=O)NC(=S)Nc1ccc(N2CCCC2)c(Cl)c1,-,57,-,-,-,-
CN(C)CCCN(C(=O)c1ccc(C(=O)c2ccccc2)cc1)c1nc2cc3c(cc2s1)OCCO3,-,-,-,-,.,-
CC(C)(C)C1CCc2c(sc(NC(=O)c3cccc(Cl)c3)c2C(=O)NCc2ccco2)C1 (configuration not stated),-,.,-,.,.,.
CCCC1C2C(=O)N(c3ccccc3)C(=O)C2ON1c1ccccc1 (configuration not stated),-,-,-,-,-,-
COc1ccc(-c2noc(N3CCCC(C(=O)Nc4ccc(C(C)=O)cc4)C3)n2)cc1 (configuration not stated),-,-,-,-,.,28
C=CCC(C)(O)c1ccccc1 (configuration not stated),.,.,.,.,-,.
